The values below come from PubChem BioAssay (Tox21).

Values joined by “and” are separate entries in the source; they are usually repeats but may differ in a detail not shown here. Equal values may be shown once. Unmarked numbers belong to inactive results. Where a structure was tested more than once in an assay, its records may differ in their call. Active and inactive are the calls of the source. Unless noted, calls follow the shape of the dose curve; as a rule, active = well fitted curve in the direction sought with a large enough effect in the repeat runs; inconclusive = weak or mixed curves; inactive = no such curve, though single readings can be large; an effect the other way counts as inactive or inconclusive.

Experiment [1] is described as follows: qHTS assay to identify small molecule antagonists of the glucocorticoid receptor (GR) signaling pathway - cell viability counter screen (AID 720693). Also: nearly all actives have a fitted effect of over 55% in size.
Experiment [2] can be described thus: qHTS assay for identifying genotoxic compounds that show differential cytotoxicity against isogenic chicken DT40 cell lines with known DNA damage response pathways - wild type cell line (AID 743012). Also: nearly all actives have a fitted effect of over 60% in size. Also: potency is read from the fitted curve at half-maximal effect. Summed up: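 Cytotoxicity in repair-proficient parental chicken DT40 cells serves as the comparator for Rad54/Ku70- and Rev3-deficient lines. Cells were exposed to compounds for 40 h at 37 C/5% CO2, and ATP-based luminescence (CellTiter-Glo) measured viability.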

Experiment [3] is described as follows: qHTS assay for identifying genotoxic compounds that show differential cytotoxicity against isogenic chicken DT40 cell lines with known DNA damage response pathways - Rev3 mutant cell line (AID 743014). Also: nearly all actives have a fitted effect of over 55% in size. Also: potency is read from the fitted curve at half-maximal effect. On the technique in general: Quantitative high-throughput screening tests each substance at several concentrations.
The nature of experiment [4]: qHTS assay for identifying genotoxic compounds that show differential cytotoxicity against isogenic chicken DT40 cell lines with known DNA damage response pathways - Rad54/Ku70 mutant cell line (AID 743015). Also: nearly all actives have a fitted effect of over 60% in size. Also: potency is read from the fitted curve at half-maximal effect.
Experiment [5] can be described thus: qHTS assay to identify small molecule antagonists of the androgen receptor (AR) signaling pathway - cell viability counter screen (AID 743033; also: nearly all actives have a fitted effect of over 45% in size; also: potency is read from the fitted curve at half-maximal effect).
For experiment [6], the target named is Androgen receptor (Homo sapiens) (UniProt P10275). Put plainly: qHTS assay to identify small molecule antagonists of the androgen receptor (AR) signaling pathway (AID 743035; active = well fitted inhibition curve with a large enough effect in the signal ratio in the repeat runs, not every such curve was filed as active; inconclusive = weak or mixed curves, or effect the other way; inactive = no such curve, though single readings can be large or run the other way; the % refers to the signal ratio; also: potency is read from the fitted curve at half-maximal effect). Summed up: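 Steps: seed AR-UAS-bla GripTite HEK293 cells, incubate 4 h at 37C; pin in test compound, then add agonist R1881; incubate 16 h at 37C; add LiveBLAzer B/G FRET substrate, 2 h at room temperature; read fluorescence.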

The target is the same in experiment [7]. Put plainly: qHTS assay to identify small molecule agonists of the androgen receptor (AR) signaling pathway (AID 743036; active = well fitted activation curve with a large enough effect in the signal ratio in the repeat runs, with a control signal flat, not every such curve was filed as active; inconclusive = weak or mixed curves, or effect the other way; inactive = no such curve, though single readings can be large or run the other way; the % refers to the signal ratio). Summed up: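 Screening used 2,000 AR-bla HEK293 cells per well, treated 16 h at 37C with test compounds in DMSO alongside positive and DMSO-only controls; beta-lactamase activity was then read by LiveBLAzer B/G FRET fluorescence after 2 h at room temperature.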

Experiment [8] shares this target. Briefly: qHTS assay to identify small molecule agonists of the androgen receptor (AR) signaling pathway using the MDA cell line (AID 743040; also: potency is read from the fitted curve at half-maximal effect; as to all read-outs here: nearly all actives have a fitted effect of over 20% in size). The following applies: MDA-kb2 AR-luc cells, MMTV luciferase, 16 h; for activity change: active compounds read high. Summed up:
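Luciferase read-out, ONE-Glo, 30 min RT. Cells: MDA-kb2 AR-luc, MMTV promoter with AR and GR response elements. Compound exposure 16 h, 37C, 0% CO2, after 5 h pre-incubation. qHTS agonist mode.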

The nature of experiment [9]: qHTS assay to identify small molecule antagonists of the androgen receptor (AR) signaling pathway using the MDA cell line - cell viability counter screen (AID 743041; also: nearly all actives have a fitted effect of over 45% in size). Summed up:
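Cytotoxicity counter screen: MDA-kb2 AR-luc cells, compound + R1881, 16 h, 37C, 0% CO2; CellTiter-Fluor added at 15.5 h, fluorescence read after 30 min.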

Experiment [10] addresses Androgen receptor (Homo sapiens) (UniProt P10275). Put plainly: qHTS assay to identify small molecule antagonists of the androgen receptor (AR) signaling pathway using the MDA cell line (AID 743042; also: nearly all actives have a fitted effect of over 55% in size; also: potency is read from the fitted curve at half-maximal effect). Summed up: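 MDA-kb2 breast carcinoma cells carrying MMTV-luciferase (AR/GR responsive) were co-treated with compounds and the agonist R1881 for 16 h at 37C. Inhibition read as ONE-Glo luminescence; CellTiter-Fluor fluorescence measured in parallel for cytotoxicity.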

Experiment [11] is described as follows: qHTS assay to identify small molecule antagonists of the thyroid receptor (TR) signaling pathway - cell viability counter screen (AID 743064). Also: nearly all actives have a fitted effect of over 50% in size. Also: potency is read from the fitted curve at half-maximal effect. Summed up: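 Viability of T3-stimulated (1 nM final) GH3.TRE-Luc cells is measured by CellTiter-Fluor fluorescence after 23.5 h compound exposure at 37 °C plus 30 min reagent incubation.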
Experiment [12] in a line: qHTS assay to identify small molecule antagonists of the thyroid receptor (TR) signaling pathway (AID 743065). Also: nearly all actives have a fitted effect of over 55% in size. Also: potency is read from the fitted curve at half-maximal effect. Summed up: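 GH3.TRE-Luc rat pituitary cells (two TREs driving luciferase) were dosed with compound, then stimulated with 1 nM T3 (final) for 23.5 h at 37 C. ONE-Glo luminescence was the read-out, with CellTiter-Fluor fluorescence as the cytotoxicity counter-screen.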

In experiment [13] the test system is thyroid hormone receptor (rat, GH3 cells). Briefly: qHTS assay to identify small molecule agonists of the thyroid receptor (TR) signaling pathway (AID 743066; calls by dose curve).
Experiment [14] can be described thus: qHTS assay to identify small molecule antagonists of the estrogen receptor alpha (ER-alpha) signaling pathway - cell viability counter screen (AID 743074; calls by dose curve;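 also: HEK293 cells carrying ER-alpha-UAS-bla reporter stimulated with 17beta-estradiol; nearly all actives have a fitted effect of over 45% in size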).
Experiment [15] is described as follows: qHTS assay to identify small molecule antagonists of the estrogen receptor alpha (ER-alpha) signaling pathway using the BG1 cell line - cell viability counter screen (AID 743081).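 Also: compound given together with 17beta-estradiol as the ER stimulus; nearly all actives have a fitted effect of over 45% in size.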
A further experiment deals with Aromatase (Homo sapiens) (UniProt P11511). Briefly: qHTS assay to identify aromatase inhibitors (AID 743083). Also: nearly all actives have a fitted effect of over 55% in size. Also: potency is read from the fitted curve at half-maximal effect.
The target of experiment [16] is Estrogen receptor (Homo sapiens) (UniProt P03372). Put plainly: qHTS assay to identify small molecule antagonists of the estrogen receptor alpha (ER-alpha) signaling pathway (AID 743069; active = well fitted curve in the direction sought with a large enough effect in the signal ratio in the repeat runs, not every such curve was filed as active; inconclusive = weak or mixed curves, or effect the other way; inactive = no such curve, though single readings can be large or run the other way; the % refers to the signal ratio; also: potency is read from the fitted curve at half-maximal effect). Summed up: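 Beta-lactamase FRET fluorescence is read after 2 hr at room temperature with LiveBLAzer B/G substrate. Before that, ER-alpha-bla HEK293 cells sit 4 hr after plating, then receive compound plus 17beta-estradiol and incubate 18 hr at 37C.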

Experiment [17] has the same target. Briefly: qHTS assay to identify small molecule agonists of the estrogen receptor alpha (ER-alpha) signaling pathway (AID 743075; calls by dose curve;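 also: HEK293 GripTite cells with ER-alpha and UAS-driven beta-lactamase reporter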).
Experiment [18] shares this target. Put plainly: qHTS assay to identify small molecule agonists of the estrogen receptor alpha (ER-alpha) signaling pathway using the BG1 cell line (AID 743079). Also: nearly all actives have a fitted effect of over 20% in size. Particulars: BG1Luc4E2 cells, ERE-luciferase agonist, 22 h; activation: at 70.3 µM (top of the series) unless noted.
Experiment [19] is described as follows: qHTS assay to identify small molecule antagonists of the estrogen receptor alpha (ER-alpha) signaling pathway using the BG1 cell line (AID 743080; calls by dose curve;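 also: BG1 cells stimulated with 17beta-estradiol alongside compound; nearly all actives have a fitted effect of over 25% in size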; also: potency is read from the fitted curve at half-maximal effect). Summed up: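 BG1-Luc-4E2 cells (endogenous full-length ER-alpha, 4xERE luciferase) hormone-starved 5 days in charcoal-stripped FBS, plated 4,000/well for 24 h, then compound plus 17beta-estradiol for 21.5 h at 37 C; ONE-Glo luminescence read.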
% is scaled to controls: 0 for no effect and ±100 for the full control effect.

Chain of Aromatase (Homo sapiens) (P11511 whole entry, looked up): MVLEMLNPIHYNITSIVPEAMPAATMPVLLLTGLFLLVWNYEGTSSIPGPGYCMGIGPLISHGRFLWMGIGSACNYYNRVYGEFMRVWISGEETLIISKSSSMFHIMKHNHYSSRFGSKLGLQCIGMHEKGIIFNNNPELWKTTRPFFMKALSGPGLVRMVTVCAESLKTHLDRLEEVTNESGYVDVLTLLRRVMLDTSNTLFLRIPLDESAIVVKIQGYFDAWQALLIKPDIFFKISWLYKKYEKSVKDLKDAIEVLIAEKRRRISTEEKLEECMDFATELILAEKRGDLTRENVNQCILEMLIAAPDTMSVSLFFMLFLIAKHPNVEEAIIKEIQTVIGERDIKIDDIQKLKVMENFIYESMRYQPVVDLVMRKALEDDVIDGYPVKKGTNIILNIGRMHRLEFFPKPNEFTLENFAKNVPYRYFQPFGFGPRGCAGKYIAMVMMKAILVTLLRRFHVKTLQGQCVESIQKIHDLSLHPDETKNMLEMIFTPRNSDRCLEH
Chain of Estrogen receptor (Homo sapiens) (P03372 whole entry, looked up): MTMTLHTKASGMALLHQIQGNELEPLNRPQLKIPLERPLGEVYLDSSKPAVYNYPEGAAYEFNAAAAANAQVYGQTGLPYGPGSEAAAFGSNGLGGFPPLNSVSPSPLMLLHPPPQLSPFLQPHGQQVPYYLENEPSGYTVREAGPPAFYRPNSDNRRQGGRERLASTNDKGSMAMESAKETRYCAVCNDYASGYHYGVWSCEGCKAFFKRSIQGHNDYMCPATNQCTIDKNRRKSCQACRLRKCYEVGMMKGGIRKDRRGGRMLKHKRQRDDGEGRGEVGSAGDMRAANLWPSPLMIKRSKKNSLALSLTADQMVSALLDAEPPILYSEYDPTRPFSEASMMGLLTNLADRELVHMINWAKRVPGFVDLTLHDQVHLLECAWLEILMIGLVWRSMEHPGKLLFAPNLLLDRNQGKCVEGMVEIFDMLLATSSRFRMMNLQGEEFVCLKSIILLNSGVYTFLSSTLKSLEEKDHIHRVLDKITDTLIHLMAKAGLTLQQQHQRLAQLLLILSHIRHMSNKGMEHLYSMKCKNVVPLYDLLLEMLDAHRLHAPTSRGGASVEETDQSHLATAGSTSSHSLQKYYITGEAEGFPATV
Chain of Androgen receptor (Homo sapiens) (P10275 whole entry, looked up): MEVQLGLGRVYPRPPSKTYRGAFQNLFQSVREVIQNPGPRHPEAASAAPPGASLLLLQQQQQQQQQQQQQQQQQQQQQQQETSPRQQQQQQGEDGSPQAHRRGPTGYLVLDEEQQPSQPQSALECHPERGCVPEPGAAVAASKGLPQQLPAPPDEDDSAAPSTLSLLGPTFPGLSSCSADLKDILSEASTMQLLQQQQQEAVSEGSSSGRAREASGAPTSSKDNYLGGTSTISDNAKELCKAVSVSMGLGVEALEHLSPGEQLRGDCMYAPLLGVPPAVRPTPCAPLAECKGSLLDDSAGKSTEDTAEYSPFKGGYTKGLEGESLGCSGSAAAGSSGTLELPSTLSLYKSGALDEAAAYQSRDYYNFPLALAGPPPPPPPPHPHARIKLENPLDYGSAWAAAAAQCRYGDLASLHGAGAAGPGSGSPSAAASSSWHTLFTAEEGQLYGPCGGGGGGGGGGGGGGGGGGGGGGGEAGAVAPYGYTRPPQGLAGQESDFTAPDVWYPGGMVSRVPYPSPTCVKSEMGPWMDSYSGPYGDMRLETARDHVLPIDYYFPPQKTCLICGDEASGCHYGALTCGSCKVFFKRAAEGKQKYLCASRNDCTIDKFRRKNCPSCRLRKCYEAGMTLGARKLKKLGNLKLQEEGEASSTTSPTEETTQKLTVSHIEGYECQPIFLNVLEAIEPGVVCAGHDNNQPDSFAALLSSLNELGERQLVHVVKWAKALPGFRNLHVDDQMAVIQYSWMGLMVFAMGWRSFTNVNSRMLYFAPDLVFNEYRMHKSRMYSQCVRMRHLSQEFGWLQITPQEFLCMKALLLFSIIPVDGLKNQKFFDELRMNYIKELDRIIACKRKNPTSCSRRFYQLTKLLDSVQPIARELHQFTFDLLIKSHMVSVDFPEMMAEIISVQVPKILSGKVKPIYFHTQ

As to `S=c1[nH]c2ccccc2[nH]1`, the Potency entry in experiment [1], in experiment [2], in experiment [3], in experiment [4], in [5] and in experiment [6] was “inactive” throughout. The Potency result in [7], in experiment [9], in [10], in [11], in experiment [12] and in experiment [13] was “inactive” throughout. Moreover, the Potency result (in experiment [14]; in experiment [15]; in the experiment with Aromatase (Homo sapiens)) was “inactive” each time. For the same molecule, the Potency in [8] was 3.86 µM (active). Further, in experiment [8] (at 70.3 µM (top of the series)), the activity change is -1.99%.

As to `CCC1(c2ccc(N)cc2)CCC(=O)NC1=O` (stereo not given), the Potency entry in experiment [1], in experiment [2], in experiment [3], in experiment [4], in [5] and in experiment [6] was “inactive” throughout. Further, the Potency result in [7], in experiment [9], in experiment [10], in experiment [11], in experiment [12] and in experiment [13] was “inactive” each time. Moreover, the Potency result in [16], in experiment [14], in experiment [17], in experiment [18], in experiment [19] and in experiment [15] was “inactive” in each case. Also, the activity change in experiment [8] (at 70.3 µM (top of the series)) was -1.61% and 2%.

For `CC(C)=CC1C(C(=O)OCN2C(=O)C3=C(CCCC3)C2=O)C1(C)C` (stereo not given), the Potency entry in [1], in experiment [3], in experiment [5], in experiment [7], in [9] and in experiment [10] was “inactive” each time. The Potency result (in experiment [13]; in experiment [14]; in [15]; with Aromatase (Homo sapiens)) was “inactive” each time. Moreover, the Potency was 43.3 µM (active) in experiment [2], 27.3 µM (active) in experiment [4] and 43.6 µM (active) in [6]. In experiment [8] (at 70.3 µM (top of the series)), the activity change is 7.43% and -10.5%.

For `CC(C)=CC1C(C(=O)OCc2cccc(Oc3ccccc3)c2)C1(C)C` (stereo not given), the Potency entry in experiment [1], in experiment [2], in experiment [3], in experiment [4], in experiment [5] and in experiment [9] was “inactive” each time. Also, the Potency entry in experiment [11], in [12], in experiment [13], in experiment [16], in experiment [14] and in experiment [17] was “inactive” throughout. Further, the Potency entry (in [18]; in experiment [19]; in experiment [15]; with Aromatase (Homo sapiens)) was “inactive” each time.

Turning to `N#Cc1nn(-c2c(Cl)cc(C(F)(F)F)cc2Cl)c(N)c1S(=O)C(F)(F)F` (stereo not given), the Potency entry in experiment [1], in experiment [7], in experiment [13], in [14], in [17] and in experiment [15] was “inactive” in each case. Further, the Potency in experiment [2] is 8.41 µM (active) and 2.75 µM (active); in experiment [3], 10.6 µM (active) and 3.88 µM (active); in experiment [4] it was 9.44 µM (active) and 1.94 µM (active); in [5] it was 15.6 µM (active); in experiment [6], 23.9 µM (active); in experiment [10], 17.3 µM (active). The Potency is 29.8 µM (active) and 61.5 µM (active) in experiment [11]; 26.6 µM (active) and 19.4 µM (active) in experiment [12]; 17.5 µM [inconclusive] (active) in experiment [16]; 7.5 µM (active) and 24.5 µM (active) in experiment [19]; 33.5 µM (active) and 19.4 µM (active) in the experiment with Aromatase (Homo sapiens). In addition, the activity change in [8] (at 70.3 µM (top of the series)) is -9.74%; in experiment [8] (at 95 µM (top of the series)), -12%.
